# Hits are enriched below; roughly 9.3% of the tested compounds scored in any of these assays.
# HCMV antiviral – blocks human cytomegalovirus replication. HFF cells, HCMV-luciferase reporter, 72 h; hits give low values. 410,000 tested, 4.5% active. activity change, negative = inhibition, % at 57.5 µM; in the data active = activity change below about -60%; inconclusive = no clear call, values can overlap the other calls; inactive = above about -39%
#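 Compounds were evaluated in HFFs infected with an HCMV luciferase reporter virus (MOI 1 PFU/cell). Luciferase in lysates collected 72 h post infection served as the replication measure.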
# VACV mCherry inh – vaccinia inhibition (mCherry reporter). 310,000 tested, 0.63% active. Potency, µM (titrated, usually from 36.5 µM), for the others: at the top dose activity change, negative = inhibition, hits mostly inhibitors. Vaccinia virus mCherry reporter infection, fluorescence. AID 720579; calls by dose curve; tested in A549 cells; also: potency is read from the fitted curve at half-maximal effect; nearly all actives have a fitted effect of over 35% in size
# Sm TGR inh – inhibitors of Schistosoma mansoni thioredoxin glutathione reductase; Q962Y6; 360,000 tested, 3% active; Potency, µM (titrated, usually from 114 µM), for inactives: at the highest dose activity change, negative = inhibition, most hits filed as inhibitors; purified TGR, DTNB reduction, TNB absorbance 405 nm; also: potency is read from the fitted curve at half-maximal effect; nearly all actives have a fitted effect of over 60% in size
#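 Kinetic colorimetric format: TGR-catalysed, NADPH-driven DTNB reduction monitored via TNB absorbance. Enzyme dispensed at 20 nM; compound exposure 15 min at room temperature before reaction start.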
# FMDV inh – antivirals against foot and mouth disease virus. FMDV antiviral cell-based qHTS. Potency, µM (top dose mostly 57.9 µM), for inactives: at the highest dose activity change, negative = inhibition, hits mostly inhibitors. 410,000 tested, 1.2% active. AID 1159524; calls by dose curve; tested in HEK293T cells; also: read-out not given here; potency is read from the fitted curve at half-maximal effect; nearly all actives have a fitted effect of over 45% in size
# HCV inhibitor – HCV inhibition. Huh7.5.1 HCVcc-Cre infection, luciferase reporter, 44 h. Potency, µM (highest dose often 41.8 µM), inactives show at the highest dose activity change, negative = inhibition, hits mostly inhibitors. AID 651820. 340,000 tested, 3.4% active; also: potency is read from the fitted curve at half-maximal effect
#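 Cells seeded at 1,000/well and cultured 4 h, then compounds added followed by HCVcc-Cre virus (~0.5 moi). After 44 h further culture, luciferase substrate was added, plates held 15 min at room temperature, and luminescence read for 15 sec.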
# Vaccinia Venus – inhibitors of vaccinia virus (Venus reporter). Potency, µM (titrated, usually from 36.5 µM), for inactives: at the top dose activity change, negative = inhibition, usual class: inhibitors. Vaccinia virus Venus reporter expression, fluorescence. AID 720580. 330,000 tested, 0.46% active; calls by dose curve; tested in A549 cells; also: potency is read from the fitted curve at half-maximal effect; nearly all actives have a fitted effect of over 30% in size
# The depositor's hits bear a star; i = inactive; ? = inconclusive; / = no result given; [ ] = another dose, or the depositor's remark. Unless noted, calls follow the shape of the dose curve; as a rule, active = well fitted curve in the direction sought with a large enough effect; inconclusive = small, poorly fitted or top-dose-only effect, or another doubt; inactive = no such curve, though single readings can be large; an effect the other way counts as inactive or inconclusive. % is scaled to controls: 0 for no effect and ±100 for the full control effect.
SMILES,HCMV antiviral,VACV mCherry inh,Sm TGR inh,FMDV inh,HCV inhibitor,Vaccinia Venus
CCc1ccc(C2CC(c3ccc(C)cc3)Nc3nc(N)nn32)cc1 (stereo not given),8,100µM*,0%,-18%,-3%,32µM*
C=CCNc1nc2cc(-c3ccc(C(=O)N4CCOCC4)cc3)sc2c(=O)n1C,3,-6%,/,34%,/,-25%
CCOC(=O)c1c(O)c2cc(Cl)ccc2n(CC)c1=O,-8,?,6%,7%,-6%,-4%
COC(=O)C1=C(c2ccc(OCc3ccccc3)cc2)C[C@@H]2CC[C@H]1N2C(=O)NCc1cccc(OC)c1,-67*,?,1%,-6%,6.3µM*,?
Cc1ccc(NC(C)C(=O)N/N=C/c2ccc([N+](=O)[O-])s2)cc1 (stereo not given),-70*,?,4%,-4%,?,?
Cc1onc(-c2c(F)cccc2Cl)c1C(=O)Nc1nnc(C(F)(F)F)s1,-98*,/,2%,?,?,/
COc1ccc(C)cc1NS(=O)(=O)c1ccc(-c2cnc(C3CC3)o2)cc1,-103*,?,3%,?,?,?
COc1ccc(OC)c(C2=NS(=O)(=O)N(C)C(C(=O)Nc3ccc(F)cc3F)=C2)c1,-33,?,-15%,?,14µM*,?
COc1ccc(N2C(=O)CC(N3CCN(c4cccc(Cl)c4)CC3)C2=O)cc1 (stereo not given),4,/,32%,-24%,9%,/
CCN(C[C@H]1N[C@@](Cc2ccccc2)(C(=O)OC)[C@H]2C(=O)N(C)C(=O)[C@@H]12)S(=O)(=O)c1ccc(C(F)(F)F)cc1,-8,-16%,/,-24%,?,0%
COc1ccc(CC(=O)NN2C(=O)c3ccccc3C2=O)cc1,22,-20%,-4%,6%,-2%,-13%
COc1cccc(C(=O)C2CN(C)CC2c2ccc(Cl)cc2)c1 (stereo not given),-32,-23%,/,-18%,-1%,-17%
S=c1[nH]nc(-c2cc(-c3ccco3)[nH]n2)n1-c1ccccc1Cl,22,/,40µM*,-5%,-14%,/
COc1ccc(Cn2c(/C=C/c3ccccc3)nc3ccccc32)cc1,41,/,-22%,11%,-17%,/
O=C(CSc1ccc(-c2ccco2)nn1)N1CCCC1,9,i,18µM*,3%,-1%,-11%
COC(=O)c1ccc(/C=C/c2c(-c3ccsc3)sc3ccccc23)cc1,-4,-21%,-25%,-16%,10µM*,-29%
COc1cc(C(c2c(C)[nH][nH]c2=O)c2c(C)[nH][nH]c2=O)cc(Br)c1OC,-18,/,0%,-19%,14%,/
CCOC(=O)C(=CNNc1cccc(Cl)c1)C(=O)OCC,24,-22%,8.9µM*,2%,21%,-23%
Cc1ccc(S(=O)(=O)N2CCN(Cc3ccccc3)CC2)cc1,-60*,/,15%,-27%,-17%,/
CCOC(=O)C1CCCN(C(=S)Nc2ccc(OC)cc2)C1 (stereo not given),-67*,/,0%,-1%,5%,/
Cc1cccc(OCC(O)Cn2c(=N)n(Cc3ccccc3)c3ccccc32)c1 (stereo not given),-10,/,-5%,?,?,/
O=C(Nc1ccccc1F)c1cc(Cl)sc1Cl,-7,-7%,10%,47%,-13%,-5%
CN(C)c1ccc(NC(=O)Cn2cc3c(n2)CCCC3)cc1,-99*,-5%,-26%,35%,-15%,3%
O=C(NCc1ccc(Cl)cc1)C1CCN(C(=O)Cc2ccccc2)CC1,-68*,-1%,7%,-19%,0%,-5%
O=C1C=CC(=O)C2=C1C1c3ccccc3C2c2ccccc21,/,/,/,-17%,/,/
SMILES,HCMV antiviral,VACV mCherry inh,Sm TGR inh,FMDV inh,HCV inhibitor,Vaccinia Venus
CCOC(=O)c1cc(-c2ccc(C)cc2)n(CC(=O)Nc2cc(C)ccc2C)c1C,1,-7%,4%,-6%,/,9%
O=C(NC1(C(F)(F)F)C(=O)Nc2c1c(=O)[nH]c(=O)n2-c1ccc(F)cc1)c1cccnc1 (stereo not given),4,/,0%,-5%,9%,/
CCOC(=O)C(CCCOc1ccccc1C)C(=O)OCC,3,/,-4%,-8%,?,-23%
CCCCCCCSc1cc(OC)c(CCN(C)C)cc1OC,-26,?,6%,-17%,?,10µM*
FC(F)(F)c1cccc(N2CCN(c3ncnc4c3nc3n4CCCC3)CC2)c1,-73*,-28%[7.34 µM],4%,20µM*,/,-23%[7.34 µM]
COc1ccc(/C=C/c2nc3ccccc3c(=O)o2)cc1,-95*,i,7%,0%,18%,-18%
O=C(Nc1cccc(S(=O)(=O)Nc2ccc(SC(F)F)cc2)c1)C1CCC1,-26,-13%,/,1%,?,-8%
COc1cc(SC)ccc1C(=O)Nc1ccccn1,45,-13%,4%,-56%,?,-22%
O=[N+]([O-])c1cc(Cl)cc(/C=N/Nc2nc3ccccc3s2)c1O,33,-11%,-2%,-13%,11µM*,-16%
Cc1cc(=O)[nH]c(N/N=C/c2cc(C)n(-c3ccccc3)c2C)n1,0,i,32µM*,?,?,-13%
CCOC(=O)c1c(C)nsc1NCc1ccccc1,-8,/,/,-14%,-5%,/
COc1ccc2nc(NC(=O)c3nc(SCc4cccc(C)c4)ncc3Cl)sc2c1,8,?,-2%,-8%,/,?
CC1=C(C#N)C(/C=N/OCc2ccc(F)cc2Cl)CC(=O)N1 (stereo not given),-80*,-17%,6%,44%,2%,-9%
Cc1ccc(S(=O)(=O)NC(CC(C)C)C(=O)N2CCN(C/C=C/c3ccccc3)CC2)cc1 (stereo not given),?,/,-4%,-24%,11µM*,/
CC1CCN(c2ccc3nnc(CCC(=O)NCc4ccco4)n3n2)CC1,-37,/,-3%,-6%,17%,/
CCCCCSc1cc(OC)c(CCN)cc1OC,-70*,/,9%,0%,?,-18%
Cn1c(NCCc2ccncc2)nc2cc(-c3ccsc3)sc2c1=O,34,14%,/,-3%,/,2%
C[C@H](CO)N1C[C@H](C)[C@@H](CN(C)S(=O)(=O)c2ccccc2)Oc2c(NS(=O)(=O)c3ccc(F)cc3)cccc2C1=O,-40,i,/,1%,-2%,-4%
CCCCNS(=O)(=O)c1ccc(NC(=O)C(Sc2ccccc2)c2ccccc2)cc1 (stereo not given),-69*,?,9%,0%,?,10µM*
CC1=CC(=C2C(=O)c3ccccc3C2=O)C=C(C)N1Cc1ccco1,78,?,40µM*,11%,?,-25%
NC(=S)N/N=C1/CCSc2ccc3ccccc3c21,?,14µM*,/,?,?,?
CC(C)CCC[C@](C)(O)c1ccc(C(=O)O)cc1O,-19,3%,/,-16%,/,3%
